ATXN2 expr inh = ATXN2 expression inhibition; HEK-293 ATXN2-luciferase reporter, luminescence, 24 h; Potency, µM (doses to about 57 µM), inactives show top-dose activity change, negative = inhibition, most hits filed as inhibitors; actives 0.72% (n = 360,000); also: % is scaled to controls: 0 for no effect and ±100 for the full control effect; nearly all actives have a fitted effect of over 55% in size
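ATXN2-luciferase reporter cells (luciferase flanked by upstream and downstream ATXN2 gene portions) were treated 24 h at 37 °C with compounds at up to 57 uM. SteadyGlo luminescence gave expression; GF-AFC fluorescence gave viability.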
HepG2 tox = counter-screen for TGF-b inhibitors: cytotoxicity in HepG2 cells. HepG2 CAGA-GFP viability, ATP luminescence, 18 h. actives 0.76% (n = 410,000). Potency, µM (titrated, usually from 46.1 µM), for inactives: top-dose activity change, negative = cytotoxicity, hits mostly cytotoxic
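CellTiter-Glo luminescence gave cytotoxicity after 18 hours at 37 degrees C. The cells were HepG2 CAGA-GFP in 1% FBS DMEM, stimulated with 500 pg/mL TGF-beta after compound addition. %Activity was normalised to no-cell wells (complete cell-killing) and DMSO (no toxicity), and curves were fitted and classified.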
TGFb SMAD3 inh = blocks TGF-b signaling; actives 1.2% (n = 410,000); HepG2 CAGA-GFP TGF-b/SMAD3 reporter, GFP fluorescence, 18 h; TGF-beta stimulated, 500 pg/mL final; AID 588855; Potency, µM (titrated, usually from 46.1 µM), without a hit: at the highest dose activity, negative = inhibition, most hits filed as inhibitors; also: % is scaled to controls: 0 for no effect and ±100 for the full control effect; nearly all actives have a fitted effect of over 65% in size
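Per well, imaged GFP fluorescence of HEPG2 CAGA-GFP cells gives the signal; cells get compound, then TGF-beta (500 pg/mL final), 18 h at 37 degrees C; %Activity versus -TGF-beta and +DMSO controls.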
ATXN viability = cell viability loss in ATXN counter-screen; AID 651635; Potency, µM (titrated, usually from 56.7 µM), hits mostly cytotoxic; actives 0.49% (n = 400,000); S2 cells (HEK-293 line with an ATXN2-luciferase reporter) viability, CellTiter-Fluor protease fluorescence, 24 h; also: nearly all actives have a fitted effect of over 40% in size
KB-V1 cytotox = kills drug-selected multidrug resistant KB-V1 cells; Potency, µM (titrated, usually from 46.1 µM), hits mostly cytotoxic; AID 1347076; actives 3.4% (n = 400,000); KB-V1 MDR cells viability, CellTiter-Glo, 72 h; also: % is scaled to controls: 0 for no effect and ±100 for the full control effect; nearly all actives have a fitted effect of over 60% in size
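Compound-treated KB-V1 multidrug-resistant cells, 72 h, 37 degrees C; viability by CellTiter-Glo. Fitted qHTS curves give the values.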
KB-3-1 cytotox = KB-3-1 parental cell cytotoxicity | KB-3-1 viability, CellTiter-Glo ATP luminescence, 72 h | Potency, µM (doses to about 46.1 µM), actives largely listed as cytotoxic | actives 1.4% (n = 400,000); also: % is scaled to controls: 0 for no effect and ±100 for the full control effect; nearly all actives have a fitted effect of over 60% in size
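Cytotoxicity in the drug-sensitive parental line KB-3-1 was scored as loss of CellTiter-Glo luminescence following 72 h incubation with compound. Values come from curve fitting of normalized concentration-response data.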
Active calls of the source: *; i = inactive; ? = inconclusive; . = no result shown; ! = a repeat was not active. Rows were chosen to be rich in hits. Some 5.9% of all compounds tested hit in one or more screens of this group. Calls follow the shape of the dose curve; as a rule, active = well fitted curve in the direction sought with a large enough effect; inconclusive = small, poorly fitted or top-dose-only effect, or another doubt; inactive = no such curve, though single readings can be large; an effect the other way counts as inactive or inconclusive. Potency is read from the fitted curve at half-maximal effect.

SMILES | ATXN2 expr inh | HepG2 tox | TGFb SMAD3 inh | ATXN viability | KB-V1 cytotox | KB-3-1 cytotox
NC(=O)CSc1nc2cc([N+](=O)[O-])ccc2n1-c1cccc(C(F)(F)F)c1 | -8% | 3% | 9% | ? | 6.5µM* | i
Cc1cccc(C(=O)N2CCOc3ccc(CN(C)Cc4cc(C5CC5)n[nH]4)cc3C2)n1 | . | . | . | i | . | .
Cc1ccc(C)c(N/C(N)=N/c2nc(C)cc(C)n2)c1 | -20% | -2% | -10% | i | 16µM* | i
O=C1CSC(=S)N1Cc1cccnc1 | ? | -26% | 7.9µM* | ? | 2.9µM* | 4.6µM*
Nc1nc2c(ncn2-c2ccccc2)c(=O)[nH]1 | -9% | -2% | 10% | ? | i | i
O=C(c1cccn1-c1nnc(N2CCCCC2)s1)N1CCN(c2ccc(Cl)cc2)CC1 | . | -9% | ? | . | i | i
CCOCc1cnc(C)nc1NCC(=O)c1c(C)[nH]c2ccccc12 | -7% | -10% | -10% | i | i | 23µM*
Cc1cc(N2CCCCC2)nc2ccc(NC(=O)CCC(=O)N3CCN(c4ccccc4)CC3)cc12 | ? | -29% | ? | ? | i | i
CC/C=C1/N=C2C(=O)N(C)C(=O)N=C2N(C)N1 | . | -94% | ? | . | i | 18µM*
Cc1ccc(N2C(=O)CS/C2=C(\C(Cl)=C(Cl)Cl)[N+](=O)[O-])cc1 | -13% | -34% | 4% | i | i | i
CCc1ccc(-n2c(=O)c3cccnc3n2CC(=O)NCc2ccc(F)cc2)cc1 | . | -24% | -1% | . | . | .
CCOC(=O)[C@]12CCCC=C1N(Cc1cccc3ccccc13)C(=O)[C@H](CC(=O)NCc1ccc(OC)c(OC)c1)C2 | ? | . | . | ? | 6.5µM* | ?
CCCCCC(=O)Nc1cccc(C2=NOC3(C2)C[C@@H](C(N)=O)N(C(=O)CC(c2ccccc2)c2ccccc2)C3)c1 (stereo not given in full) | -16% | -6% | ? | ? | i | 16µM*
COCCN1CCN(C(=O)c2cnn(-c3nccc(-c4ccccc4F)n3)c2-c2ccco2)CC1 | . | . | . | i | . | .
O=C(NC12CC3CC(CC(C3)C1)C2)N1CCN(c2nc(-c3ccccc3)cs2)CC1 | ? | 3% | -23% | ? | i | i
COc1ccc2c(c1)c1c(c(=O)n(Cc3ccccc3)c(=O)n1CC(=O)Nc1ccccc1OC)n2C | 12% | -3% | 0% | i | i | i
O=C1c2ccccc2-c2onc3ccc(N4CCCC4)c1c23 | ? | -92% | ? | 24µM* | ? | ?
Cc1ccc(NC(=S)N(CCN(C)C)Cc2cc3cc(C)ccc3[nH]c2=O)cc1 | -28% | -12% | 3% | i | 23µM* | i
Cc1ccc(N2C(=O)C3C4C=CC(CNC(=S)Nc5cccc(Cl)c5)(O4)C3C2=O)cc1 (stereo not given) | -18% | -18% | ? | i | 12µM* | i
Cc1nc([N+](=O)[O-])c(Br)n1CC(=O)c1ccccc1 | -11% | 0% | ? | i | i | i
COc1ccc2nc(N/C(N)=N/C(=S)Nc3ccccc3)nc(C)c2c1 | -19% | -11% | -26% | i | 9.2µM* | ?
COc1ccc(CNc2nc3ccccc3n2Cc2ccc(C)cc2)cc1OC | -16% | -28% | 4% | i | 3.3µM* | i
Cn1c2ccccc2c2n[nH]c(=S)nc21 | 7% | 1% | 0% | ? | 6.5µM* | ?
CCC(=O)N1Cc2cc(C(=O)NCC(F)(F)F)nc(-c3cccc(-c4cncnc4)c3)c2[C@@H]1CCO | -7% | . | . | i | i | ?
CCN(CC)c1ccc2cc(NC(=O)CCC(=O)O)c(=O)oc2c1 | 7.9µM* | -27% | 12% | . | i | i
SMILES | ATXN2 expr inh | HepG2 tox | TGFb SMAD3 inh | ATXN viability | KB-V1 cytotox | KB-3-1 cytotox
CC(C)(C)C1CCC(CC2=C(O)c3ccccc3C(=O)C2=O)CC1 (stereo not given) | ? | . | . | i | . | .
CC(=O)Nc1ccccc1-c1nc(CNC(=O)c2ccc(-n3cccn3)cc2)c(C)o1 | . | . | . | i | . | .
CC(C)=NNc1ncnc2nc[nH]c12 | 0% | 9% | -5% | i | 7.3µM* | ?
Cc1nc2c(C(=O)NCCc3ccccc3)c[nH]n2c(=O)c1Cc1ccccc1F | 2% | -63% | ? | i | ? | i
COc1ccc(Nc2c3c(nc4ccc(NC(=O)c5cc(Cl)ccc5OC)cc24)CCCC3)cc1OC | 3.2µM* | 7.1µM* | 10µM* | 7.1µM* | ? | ?
CC1CCc2c(sc3ncnc(N4CCOCC4)c23)C1 (stereo not given) | 18% | -30% | 5% | i | 15µM* | i
Cc1ccc(N=C2NC(=O)/C(=C/c3cccn3C)S2)c(C)c1 | -4% | -49% | -8% | ? | 23µM* | i
CCOC(=O)c1[nH]c(C)c(C(=O)Nc2ccccc2F)c1C | 46% | 7% | ? | i | 3.7µM* | 2.3µM*
CCN(CC)C(=O)Oc1ccc2c(=O)c(-c3ccc(OC)cc3)coc2c1 | 3% | -32% | 0% | i | 12µM* | ?
O=C(NCCn1cc(SCc2ccccc2F)c2ccccc21)c1cccs1 | ? | -29% | 10µM* | ? | i | ?
Cc1ccc(Cl)cc1-n1c(=O)cc(N2CCN(c3ccc(F)cc3)CC2)[nH]c1=O | . | -13% | 0% | . | . | .
CC(C)(C)c1ccc(OCC(=O)NCC2(N3CCOCC3)CCCCC2)cc1 | . | -59% | ? | . | . | .
C=CCn1c(Cc2cccc3ccccc23)n[nH]c1=S | -6% | -31% | ? | i | 18µM* | i
Cc1cccc(C)c1Nc1c(-c2ccsc2)nc2ccccn12 | 0% | -30% | ? | ? | i | i
